Laboratory results published in the supplement of paper PMC10849652.
About 7,900 targets were measured; listed, in parts, are those with a hit and a random draw of the rest. About 0.6% of all pairs of compound and target were hits.

How the values were obtained:
Test in all cases: log2 fold change, soluble protein after heating vs DMSO (PISA); higher = thermal stabilisation; K562 cells, 10 uM, 30 min; active = over 0.2 and 3.5 SD of the protein, either way, in both replicates (recomputed)
saracatinib = compound: CN1CCN(CCOc2cc(OC3CCOCC3)c3c(Nc4c(Cl)ccc5c4OCO5)ncnc3c2)CC1 [saracatinib]
In short: (§1)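 K562 cells at 2×10^6 cells/mL were treated with 10 μM compound for 30 min. Aliquots were heated for 3 min across 48°C-58°C, pooled, and extracted in PBS with 0.5% NP-40 at 4°C; soluble protein was the supernatant after 21,000xg for 90 min. Soluble protein was quantified by TMTpro 16plex LC-MS/MS with channel sums equalised, and reported as log2 fold change in thermal stability against DMSO controls, with values from duplicates.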

sotrastaurin = compound: CN1CCN(c2nc(C3=C(c4c[nH]c5ccccc45)C(=O)NC3=O)c3ccccc3n2)CC1 [sotrastaurin]
In short: as §1

alvocidib = compound: CN1CC[C@H](c2c(O)cc(O)c3c(=O)cc(-c4ccccc4Cl)oc23)[C@H](O)C1 [alvocidib]
In short: as §1

Tubastatin A = compound: CN1CCc2c(c3ccccc3n2Cc2ccc(C(=O)NO)cc2)C1 [Tubastatin A]
In short: as §1

[1] = compound: CNC(=O)C1=CC=CC=C1NC2=NC(=NC=C2Cl)NC3=C(C=C(C=C3)N4CCOCC4)OC
In short: as §1

defactinib = compound: CNC(=O)c1ccc(Nc2ncc(C(F)(F)F)c(NCc3nccnc3N(C)S(C)(=O)=O)n2)cc1 [defactinib]
In short: as §1

rucaparib = compound: CNCc1ccc(-c2[nH]c3cc(F)cc4c3c2CCNC4=O)cc1 [rucaparib]
In short: as §1

[2] = compound: CNc1nc(-c2ccc3c(N)n[nH]c3c2)cc(N2C[C@@H](C(=O)NC3CCCCC3)CC[C@H]2C)n1
In short: as §1

encorafenib = compound: COC(=O)N[C@@H](C)CNc1nccc(-c2cn(C(C)C)nc2-c2cc(Cl)cc(NS(C)(=O)=O)c2F)n1 [encorafenib]
In short: as §1

[3] = compound: COC(=O)[C@H](CCSC)NC(=O)C1=C(C=C(C=C1)NC[C@H](CS)N)C2=CC=CC=C2
In short: as §1

Measured: log2 fold change

LRBA (UniProt P50851)
inactive: saracatinib 0.039 | sotrastaurin -0.031 | alvocidib -0.054 | Tubastatin A 0.014 | [1] -0.012 | defactinib -0.015 | rucaparib -0.01 | [2] -0.023 | encorafenib 0.018 | [3] -0.002

IMMP1L (UniProt Q96LU5)
inactive: saracatinib -0.041 | sotrastaurin -0.005 | alvocidib 0.039 | Tubastatin A -0.024 | [1] -0.01 | defactinib 0.011 | rucaparib -0.039 | [2] -0.102 | encorafenib -0.037 | [3] -0.027

ILRUN (UniProt Q9H6K1)
inactive: saracatinib -0.132 | sotrastaurin -0.029 | alvocidib -0.022 | Tubastatin A 0.116 | [1] 0.023 | defactinib -0.036 | rucaparib 0.037 | [2] 0.049 | encorafenib 0.045 | [3] 0.121

LMBRD2 (UniProt Q68DH5)
inactive: saracatinib 0.04 | sotrastaurin 0.02 | alvocidib -0.041 | Tubastatin A -0.032 | [1] -0.014 | defactinib -0.01 | rucaparib 0.003 | [2] -0.037 | encorafenib 0.021 | [3] -0.021

ITM2B (UniProt Q9Y287)
inactive: saracatinib -0.181 | sotrastaurin 0.123 | alvocidib -0.053 | Tubastatin A 0.143 | [1] 0.06 | defactinib -0.007 | rucaparib 0.007 | [2] 0.091 | encorafenib 0.098 | [3] -0.096

METTL18 (UniProt O95568)
Chain of UniProt O95568 (O95568 whole entry, looked up): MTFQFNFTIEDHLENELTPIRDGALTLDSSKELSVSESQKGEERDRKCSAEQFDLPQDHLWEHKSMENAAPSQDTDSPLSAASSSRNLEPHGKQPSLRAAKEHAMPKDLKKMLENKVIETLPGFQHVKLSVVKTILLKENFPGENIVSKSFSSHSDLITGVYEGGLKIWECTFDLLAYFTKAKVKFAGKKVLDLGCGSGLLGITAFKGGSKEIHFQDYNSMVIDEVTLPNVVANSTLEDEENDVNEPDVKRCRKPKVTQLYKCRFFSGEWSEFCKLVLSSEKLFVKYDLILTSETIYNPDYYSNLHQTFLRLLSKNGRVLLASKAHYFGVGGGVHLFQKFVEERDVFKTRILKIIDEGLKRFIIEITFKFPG
inactive: saracatinib 0.024 | sotrastaurin 0.066 | alvocidib -0.056 | Tubastatin A -0.037 | [1] -0.042 | defactinib -0.021 | rucaparib -0.041 | [2] -0.031 | encorafenib 0.108 | [3] -0.176

MAP3K7 (UniProt O43318)
inactive: saracatinib -0.07 | sotrastaurin -0.146 | alvocidib -0.072 | Tubastatin A 0.054 | [1] 0.023 | defactinib -0.023 | rucaparib 0.099 | [2] -0.035 | encorafenib 0.1 | [3] -0.011

MCUR1 (UniProt Q96AQ8)
Chain of UniProt Q96AQ8 (Q96AQ8 whole entry, looked up): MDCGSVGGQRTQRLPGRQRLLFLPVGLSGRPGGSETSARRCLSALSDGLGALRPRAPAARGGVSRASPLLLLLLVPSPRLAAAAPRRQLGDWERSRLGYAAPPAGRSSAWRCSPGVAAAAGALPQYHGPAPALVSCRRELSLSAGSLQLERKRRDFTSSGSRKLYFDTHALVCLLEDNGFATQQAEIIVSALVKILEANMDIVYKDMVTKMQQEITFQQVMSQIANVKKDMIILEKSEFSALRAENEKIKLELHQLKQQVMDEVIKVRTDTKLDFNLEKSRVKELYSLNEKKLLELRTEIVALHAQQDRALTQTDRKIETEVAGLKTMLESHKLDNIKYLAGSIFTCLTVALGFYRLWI
inactive: saracatinib -0.002 | sotrastaurin 0.053 | alvocidib -0.035 | Tubastatin A 0.014 | [1] 0.014 | defactinib -0.047 | rucaparib -0.038 | [2] 0.014 | encorafenib -0.009 | [3] -0.028

KDM5D isoform 3 (UniProt Q9BY66)
active: Tubastatin A -0.451
inactive: saracatinib -0.063 | sotrastaurin 0.078 | alvocidib -0.193 | [1] 0.026 | defactinib -0.357 | rucaparib 0.067 | [2] -0.078 | encorafenib 0.198 | [3] -0.05

LBR (UniProt Q14739)
Chain of UniProt Q14739 (Q14739 whole entry, looked up): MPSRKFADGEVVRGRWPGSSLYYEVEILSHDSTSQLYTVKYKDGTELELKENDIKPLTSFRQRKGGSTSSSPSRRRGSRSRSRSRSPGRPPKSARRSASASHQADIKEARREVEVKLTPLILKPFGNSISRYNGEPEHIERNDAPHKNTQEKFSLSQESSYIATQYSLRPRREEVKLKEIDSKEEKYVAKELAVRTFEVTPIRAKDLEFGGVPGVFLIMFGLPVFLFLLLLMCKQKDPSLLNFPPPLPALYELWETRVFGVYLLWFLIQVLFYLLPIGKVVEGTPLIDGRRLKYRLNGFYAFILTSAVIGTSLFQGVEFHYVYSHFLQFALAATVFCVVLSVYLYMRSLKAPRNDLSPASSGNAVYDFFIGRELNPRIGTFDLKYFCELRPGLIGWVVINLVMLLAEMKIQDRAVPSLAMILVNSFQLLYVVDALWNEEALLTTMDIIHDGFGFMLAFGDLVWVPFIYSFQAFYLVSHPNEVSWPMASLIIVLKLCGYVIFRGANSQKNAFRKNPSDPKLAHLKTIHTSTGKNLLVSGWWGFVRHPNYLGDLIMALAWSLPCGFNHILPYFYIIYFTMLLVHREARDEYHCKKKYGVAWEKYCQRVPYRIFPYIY
inactive: saracatinib 0.008 | sotrastaurin 0.036 | alvocidib -0.032 | Tubastatin A -0.008 | [1] -0.02 | defactinib -0.022 | rucaparib 0.164 | [2] 0.116 | encorafenib 0.058 | [3] -0.089

KCTD10 (UniProt Q9H3F6)
inactive: saracatinib 0.221 | sotrastaurin -0.002 | alvocidib 0.018 | Tubastatin A 0.071 | [1] -0.011 | defactinib 0.013 | rucaparib -0.07 | [2] 0.007 | encorafenib 0.015 | [3] -0.07

IMMT isoform 2 (UniProt Q16891)
Chain of UniProt Q16891 (Q16891 whole entry, looked up): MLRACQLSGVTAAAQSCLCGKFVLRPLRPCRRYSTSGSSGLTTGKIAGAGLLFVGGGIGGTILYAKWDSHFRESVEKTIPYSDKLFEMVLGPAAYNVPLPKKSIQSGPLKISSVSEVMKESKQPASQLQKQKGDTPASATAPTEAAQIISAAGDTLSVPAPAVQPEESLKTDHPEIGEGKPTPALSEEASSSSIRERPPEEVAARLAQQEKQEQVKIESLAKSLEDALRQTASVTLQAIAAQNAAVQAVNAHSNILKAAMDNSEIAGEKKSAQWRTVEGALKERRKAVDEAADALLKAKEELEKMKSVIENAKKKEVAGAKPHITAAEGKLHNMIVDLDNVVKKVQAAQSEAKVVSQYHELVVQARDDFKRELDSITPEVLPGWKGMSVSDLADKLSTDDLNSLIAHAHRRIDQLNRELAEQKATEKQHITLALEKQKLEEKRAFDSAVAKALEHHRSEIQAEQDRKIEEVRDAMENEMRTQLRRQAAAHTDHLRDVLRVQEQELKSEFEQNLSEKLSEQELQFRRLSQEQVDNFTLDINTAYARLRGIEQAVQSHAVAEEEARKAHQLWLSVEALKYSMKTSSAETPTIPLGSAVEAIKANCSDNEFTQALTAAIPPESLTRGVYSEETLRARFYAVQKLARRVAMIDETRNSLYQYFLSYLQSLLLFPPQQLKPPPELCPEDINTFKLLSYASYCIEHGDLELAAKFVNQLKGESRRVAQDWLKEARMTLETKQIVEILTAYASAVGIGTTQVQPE
inactive: saracatinib -0.069 | sotrastaurin -0.036 | alvocidib -0.071 | Tubastatin A -0.076 | [1] 0.131 | defactinib 0.029 | rucaparib 0.023 | [2] -0.111 | encorafenib 0.017 | [3] 0.067

KEL (UniProt P23276)
inactive: saracatinib 0.09 | sotrastaurin -0.009 | alvocidib -0.044 | Tubastatin A 0.004 | [1] -0.091 | defactinib -0.038 | rucaparib 0.006 | [2] -0.026 | encorafenib -0.061 | [3] 0.03

KTN1 (UniProt Q86UP2)
inactive: saracatinib 0.001 | sotrastaurin -0.07 | alvocidib 0.109 | Tubastatin A 0.032 | [1] -0.12 | defactinib 0.109 | rucaparib 0.155 | [2] -0.079 | encorafenib 0.137 | [3] -0.053

KIF1B isoform 4 (UniProt O60333)
inactive: saracatinib -0.033 | sotrastaurin -0.014 | alvocidib -0.018 | Tubastatin A 0.025 | [1] 0.016 | defactinib -0.004 | rucaparib -0.006 | [2] -0.097 | encorafenib 0.023 | [3] -0.016

MED17 (UniProt Q9NVC6)
inactive: saracatinib -0.063 | sotrastaurin -0.145 | alvocidib -0.009 | Tubastatin A 0.009 | [1] -0.049 | defactinib -0.021 | rucaparib 0.109 | [2] 0.031 | encorafenib -0.081 | [3] 0.055

KIF21A isoform 4 (UniProt Q7Z4S6)
inactive: saracatinib 0.001 | sotrastaurin -0.006 | alvocidib 0.134 | Tubastatin A 0.094 | [1] 0.001 | defactinib 0.016 | rucaparib 0.109 | [2] 0.077 | encorafenib 0.175 | [3] -0.072

LNPK (UniProt Q9C0E8)
Chain of UniProt Q9C0E8 (Q9C0E8 whole entry, looked up): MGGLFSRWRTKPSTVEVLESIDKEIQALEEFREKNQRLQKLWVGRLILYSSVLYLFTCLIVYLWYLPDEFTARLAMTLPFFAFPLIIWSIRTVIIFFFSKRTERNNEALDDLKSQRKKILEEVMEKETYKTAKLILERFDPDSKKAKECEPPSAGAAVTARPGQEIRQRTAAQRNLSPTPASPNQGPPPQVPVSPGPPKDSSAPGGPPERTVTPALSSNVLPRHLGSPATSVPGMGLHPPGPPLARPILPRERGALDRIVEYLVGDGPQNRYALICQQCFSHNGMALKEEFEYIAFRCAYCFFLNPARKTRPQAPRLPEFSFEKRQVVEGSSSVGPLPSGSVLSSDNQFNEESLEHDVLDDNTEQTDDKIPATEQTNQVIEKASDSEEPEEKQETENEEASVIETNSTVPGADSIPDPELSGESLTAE
inactive: saracatinib 0.085 | sotrastaurin 0.047 | alvocidib -0.006 | Tubastatin A -0.034 | [1] 0.012 | defactinib 0.009 | rucaparib -0.015 | [2] -0.045 | encorafenib -0.013 | [3] 0.039

KIF3A (UniProt Q9Y496)
inactive: saracatinib -0.102 | sotrastaurin -0.073 | alvocidib -0.02 | Tubastatin A -0.031 | [1] 0.085 | defactinib 0.013 | rucaparib 0.292 | [2] 0.037 | encorafenib 0.003 | [3] 0.005

ILF2 (UniProt Q12905)
Chain of UniProt Q12905 (Q12905 whole entry, looked up): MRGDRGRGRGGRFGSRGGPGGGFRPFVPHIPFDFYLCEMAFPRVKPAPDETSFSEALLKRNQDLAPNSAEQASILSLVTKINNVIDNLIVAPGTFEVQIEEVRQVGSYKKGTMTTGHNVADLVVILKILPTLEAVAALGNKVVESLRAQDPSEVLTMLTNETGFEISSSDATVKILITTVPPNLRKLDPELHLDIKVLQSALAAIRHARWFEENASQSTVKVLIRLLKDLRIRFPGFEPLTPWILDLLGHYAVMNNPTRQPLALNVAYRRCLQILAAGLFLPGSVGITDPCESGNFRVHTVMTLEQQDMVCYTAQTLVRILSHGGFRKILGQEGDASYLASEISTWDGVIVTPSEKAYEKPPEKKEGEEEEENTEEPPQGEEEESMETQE
inactive: saracatinib 0.039 | sotrastaurin 0.041 | alvocidib 0.325 | Tubastatin A -0.058 | [1] 0.015 | rucaparib 0.19 | [2] 0.04 | encorafenib 0.028 | [3] 0.012
active: defactinib 0.491

LEMD2 (UniProt Q8NC56)
Chain of UniProt Q8NC56 (Q8NC56 whole entry, looked up): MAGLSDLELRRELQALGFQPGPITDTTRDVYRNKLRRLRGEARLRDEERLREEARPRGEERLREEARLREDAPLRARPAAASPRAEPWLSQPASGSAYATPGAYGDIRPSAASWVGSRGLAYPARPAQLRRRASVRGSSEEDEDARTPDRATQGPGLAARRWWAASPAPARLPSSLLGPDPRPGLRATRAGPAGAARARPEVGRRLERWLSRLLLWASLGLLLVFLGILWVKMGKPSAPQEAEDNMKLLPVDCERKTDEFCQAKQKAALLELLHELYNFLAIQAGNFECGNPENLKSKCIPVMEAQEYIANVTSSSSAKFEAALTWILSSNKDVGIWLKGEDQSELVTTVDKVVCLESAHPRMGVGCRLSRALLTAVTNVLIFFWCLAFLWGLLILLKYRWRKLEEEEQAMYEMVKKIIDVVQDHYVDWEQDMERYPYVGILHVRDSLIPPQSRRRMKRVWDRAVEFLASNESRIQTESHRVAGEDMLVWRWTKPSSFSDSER
inactive: saracatinib -0.048 | sotrastaurin 0.004 | alvocidib 0.061 | Tubastatin A 0.014 | [1] -0.058 | defactinib -0.126 | rucaparib 0.11 | [2] 0.041 | encorafenib 0.023 | [3] 0.013

IMMT isoform 4 (UniProt Q16891)
inactive: saracatinib -0.012 | sotrastaurin -0.002 | alvocidib -0.009 | Tubastatin A -0.033 | [1] -0.014 | defactinib -0.012 | rucaparib -0.055 | [2] -0.007 | encorafenib 0.012 | [3] 0.002

LSR (UniProt Q86X29)
inactive: saracatinib -0.003 | sotrastaurin 0.023 | alvocidib -0.018 | Tubastatin A 0.012 | [1] -0.074 | defactinib -0.053 | rucaparib -0.023 | [2] 0.095 | encorafenib 0.042 | [3] 0.031

MARCKSL1 (UniProt P49006)
inactive: saracatinib 0.02 | alvocidib -0.005 | Tubastatin A -0.043 | [1] 0.013 | defactinib 0.007 | rucaparib -0.035 | [2] 0.063 | encorafenib -0.04 | [3] -0.008
active: sotrastaurin 0.315

KIF11 (UniProt P52732)
inactive: saracatinib -0.059 | sotrastaurin -0.2 | alvocidib 0.041 | Tubastatin A 0.05 | [1] 0.275 | defactinib 0.017 | rucaparib 0.183 | [2] 0.088 | encorafenib 0.174 | [3] -0.055

MAGI1 (UniProt Q96QZ7)
inactive: saracatinib -0.013 | sotrastaurin -0.064 | alvocidib -0.019 | Tubastatin A -0.017 | [1] 0.021 | defactinib -0.007 | rucaparib 0.012 | [2] 0.024 | encorafenib 0.059 | [3] -0.009

MAP2K2 (UniProt P36507)
inactive: saracatinib 0.012 | sotrastaurin -0.037 | alvocidib -0.024 | Tubastatin A 0.01 | [1] -0.138 | defactinib -0.056 | rucaparib -0.039 | [2] -0.021 | encorafenib -0.074 | [3] 0.001

MARK3 (UniProt P27448)
Chain of UniProt P27448 (P27448 whole entry, looked up): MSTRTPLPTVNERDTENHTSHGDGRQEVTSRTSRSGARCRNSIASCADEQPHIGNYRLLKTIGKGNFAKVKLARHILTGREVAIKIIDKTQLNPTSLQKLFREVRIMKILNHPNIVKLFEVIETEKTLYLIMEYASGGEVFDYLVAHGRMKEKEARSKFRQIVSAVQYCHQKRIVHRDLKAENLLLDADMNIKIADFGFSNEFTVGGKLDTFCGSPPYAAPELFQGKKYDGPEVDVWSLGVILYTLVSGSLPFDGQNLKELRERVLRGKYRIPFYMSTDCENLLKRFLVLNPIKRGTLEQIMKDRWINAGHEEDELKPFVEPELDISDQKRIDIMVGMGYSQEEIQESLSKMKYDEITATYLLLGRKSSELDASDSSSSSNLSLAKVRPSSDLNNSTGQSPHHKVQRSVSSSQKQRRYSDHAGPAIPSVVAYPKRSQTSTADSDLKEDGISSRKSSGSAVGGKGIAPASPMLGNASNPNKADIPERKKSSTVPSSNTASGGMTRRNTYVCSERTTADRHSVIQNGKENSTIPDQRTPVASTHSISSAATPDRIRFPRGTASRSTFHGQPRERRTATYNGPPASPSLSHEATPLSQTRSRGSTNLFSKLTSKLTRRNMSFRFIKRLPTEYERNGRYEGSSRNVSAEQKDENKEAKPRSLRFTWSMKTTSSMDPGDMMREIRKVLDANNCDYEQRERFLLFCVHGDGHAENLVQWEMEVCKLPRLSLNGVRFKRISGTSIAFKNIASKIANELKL
active: sotrastaurin -0.434
inactive: saracatinib 0.024 | alvocidib -0.011 | Tubastatin A 0.058 | [1] -0.367 | defactinib -0.176 | rucaparib -0.016 | [2] -0.069 | encorafenib 0.096 | [3] 0.033

LMNA (UniProt P02545)
Chain of UniProt P02545 (P02545 whole entry, looked up): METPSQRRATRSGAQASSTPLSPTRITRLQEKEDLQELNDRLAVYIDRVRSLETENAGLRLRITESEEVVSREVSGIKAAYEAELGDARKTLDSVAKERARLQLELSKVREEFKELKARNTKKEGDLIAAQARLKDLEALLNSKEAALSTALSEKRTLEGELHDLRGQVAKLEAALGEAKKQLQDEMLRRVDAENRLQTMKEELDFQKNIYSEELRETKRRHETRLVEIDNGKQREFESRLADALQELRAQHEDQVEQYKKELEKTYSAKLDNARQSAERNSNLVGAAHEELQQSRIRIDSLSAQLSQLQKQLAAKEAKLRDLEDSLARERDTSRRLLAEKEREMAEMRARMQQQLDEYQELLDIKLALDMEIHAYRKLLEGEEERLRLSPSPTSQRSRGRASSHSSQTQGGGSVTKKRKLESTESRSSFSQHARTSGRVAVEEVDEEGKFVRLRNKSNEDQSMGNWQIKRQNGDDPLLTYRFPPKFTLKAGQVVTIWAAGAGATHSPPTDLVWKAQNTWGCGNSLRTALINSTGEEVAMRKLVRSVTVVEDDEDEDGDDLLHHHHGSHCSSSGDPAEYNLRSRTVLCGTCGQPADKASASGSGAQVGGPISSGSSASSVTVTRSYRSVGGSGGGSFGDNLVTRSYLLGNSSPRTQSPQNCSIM
inactive: saracatinib 0.041 | sotrastaurin -0.083 | Tubastatin A -0.033 | [1] 0.003 | defactinib -0.121 | rucaparib -0.08 | [2] -0.138 | encorafenib -0.019 | [3] 0.042
active: alvocidib -0.214

ME2 (UniProt P23368)
inactive: saracatinib 0.061 | sotrastaurin 0.014 | alvocidib 0.022 | Tubastatin A 0.026 | [1] 0.151 | defactinib -0.037 | rucaparib -0.011 | [2] -0.11 | encorafenib 0.015 | [3] 0.034
